Laboratory results published in PubChem BioAssay.
Values without a mark were called inactive. Activity calls are given as the source filed them. Rule as the data show it, unless noted: active = inhibition above about 42%; inactive = the rest.

Tests used:
[1] = StAR promoter reporter inhibitors, counter-screen for LRH-1 inverse agonist project, cell-based, luminescence, high throughput (AID 651611; in the data active = inhibition above about 28%); conditions: StAR promoter luciferase reporter counterscreen, at 3.6 µM, hits give high values
[2] = target: Nuclear receptor subfamily 5 group A member 2 (Homo sapiens) (UniProt O00482); test: LRH-1 (NR5A2) inverse agonists, retest, confirmation, cell-based, luminescence (AID 651613); conditions: cell-based LRH-1 luciferase reporter, inverse agonism; at 3.6 µM; hits give high values;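 also: HEK293T cells co-transfected with LRH-1 and StAR promoter luciferase reporter; 0% = vehicle wells and 100% = parental cells lacking receptor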
Sequence of Nuclear receptor subfamily 5 group A member 2 (Homo sapiens) (O00482 whole entry, looked up): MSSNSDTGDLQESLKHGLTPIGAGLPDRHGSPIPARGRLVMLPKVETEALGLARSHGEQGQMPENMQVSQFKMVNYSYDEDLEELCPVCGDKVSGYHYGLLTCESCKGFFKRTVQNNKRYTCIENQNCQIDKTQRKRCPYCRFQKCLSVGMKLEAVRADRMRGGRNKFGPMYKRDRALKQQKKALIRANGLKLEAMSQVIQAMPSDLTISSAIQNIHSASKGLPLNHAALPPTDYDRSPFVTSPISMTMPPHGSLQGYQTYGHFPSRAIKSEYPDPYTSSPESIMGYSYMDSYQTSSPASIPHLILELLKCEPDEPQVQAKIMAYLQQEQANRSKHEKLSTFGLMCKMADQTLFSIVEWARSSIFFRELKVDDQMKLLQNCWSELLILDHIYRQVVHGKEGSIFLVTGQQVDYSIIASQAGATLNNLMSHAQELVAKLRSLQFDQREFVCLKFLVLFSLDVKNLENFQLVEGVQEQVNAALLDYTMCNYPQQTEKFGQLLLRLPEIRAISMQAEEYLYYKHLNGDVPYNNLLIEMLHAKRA

[3] = target: Steroidogenic factor 1 (Homo sapiens) (UniProt Q13285); test: SF1 (NR5A1) inverse agonists, counter-screen for LRH-1 inverse agonist project, cell-based, luminescence, high throughput (AID 651614; in the data active = inhibition above about 44%;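 also: cells cotransfected with StAR promoter reporter and SF1 expression vector; 0% = vehicle on cells with receptor and 100% = vehicle on cells lacking receptor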); conditions: cell-based SF1 luciferase reporter, at 3.6 µM, hits give high values
Sequence of Steroidogenic factor 1 (Homo sapiens) (Q13285 whole entry, looked up, the tested form may be a part): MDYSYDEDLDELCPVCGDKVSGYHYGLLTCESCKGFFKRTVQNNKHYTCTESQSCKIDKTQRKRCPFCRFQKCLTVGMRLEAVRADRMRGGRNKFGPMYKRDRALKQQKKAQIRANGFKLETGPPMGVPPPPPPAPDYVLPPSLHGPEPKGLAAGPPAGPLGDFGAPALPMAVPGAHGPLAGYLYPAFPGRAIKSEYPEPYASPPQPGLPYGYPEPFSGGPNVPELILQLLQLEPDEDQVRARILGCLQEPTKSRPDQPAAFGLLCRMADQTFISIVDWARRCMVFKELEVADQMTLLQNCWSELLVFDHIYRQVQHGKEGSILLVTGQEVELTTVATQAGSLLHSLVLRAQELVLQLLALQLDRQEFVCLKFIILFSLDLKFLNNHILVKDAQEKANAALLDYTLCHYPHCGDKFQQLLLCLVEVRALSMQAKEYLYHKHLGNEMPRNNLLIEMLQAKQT

[4] = VP16 transactivation reporter inhibitors, counter-screen for LRH-1 inverse agonist project, cell-based, luminescence, high throughput (AID 651615; in the data active = inhibition above about 33%); conditions: Gal4-VP16 luciferase reporter cells, at 3.6 µM, hits give high values

SMILES	inhibition [1]	inhibition [2]	inhibition [3]	inhibition [4]
Cc1ccccc1NC(=O)c1ccc([N+](=O)[O-])o1	8.33%	64.8% (active)	57.6% (active)	-16%
COc1cccc(C(NC(C)=O)c2ccc3cccnc3c2O)c1 (stereo not drawn)	74.9% (active)	89.8% (active)	76.5% (active)	76.3% (active)
O=C(Nc1ccc(S(=O)(=O)N2CCOCC2)cc1)c1ccc([N+](=O)[O-])o1	17.6%	57.5% (active)	65.2% (active)	-5.86%
O=C1c2ccccc2-n2c1nc1ccccc1c2=O	41.1% (active)	66.7% (active)	57.8% (active)	51% (active)
CC1SC(C)C(=O)N(CC(=O)Nc2ccc3c(c2)OCO3)C1=O (stereo not drawn)	8.81%	49.1% (active)	36.9%	-7.59%
Cc1cc(S(=O)(=O)NCc2ccncc2)c(C)cc1Br	-10.6%	39%	38.6%	41.4% (active)
CC(C)CNC(=O)COC(=O)c1c2c(nc3ccccc13)/C(=C/c1cccs1)CC2	-15.9%	4.19%	-12.8%	-8.73%
CC(NC(=O)c1ccc([N+](=O)[O-])o1)C1CC2CCC1C2 (stereo not drawn)	3.5%	49.1% (active)	44.2% (active)	10.8%
CN1CCN(C2=C(Cl)C(=O)N(c3ccc(Cl)c(Cl)c3)C2=O)CC1	11.1%	39.3%	41.6%	-5.07%
CC(C)Oc1cccc(-c2cc(C(=O)NN3CCOCC3)c3ccccc3n2)c1	17.5%	40.7%	40.4%	-17.7%
COc1ccc(CNC(=O)O[C@@H]2C[C@H]3C(=O)N(c4ccccc4)C(=O)[C@H]3[C@@]3(CN(S(=O)(=O)c4ccc(C)cc4)C[C@H]3C)[C@@H]2O)cc1OC	9.47%	18.4%	13.8%	8.56%
CC(=O)NC12CC3CC(C1)CC(C(=O)Nc1nc4ccc(S(C)(=O)=O)cc4s1)(C3)C2	11.2%	50.8% (active)	45.2% (active)	-1.09%
CC(=O)N1CCc2c(sc(NC(=O)Cc3ccccc3)c2C#N)C1	18.4%	64% (active)	57.4% (active)	-30.8%
CCC(=O)Nc1nnc(SCC(=O)NCCc2ccc(OC)c(OC)c2)s1	12.9%	55.6% (active)	57.3% (active)	-15.4%
CN1C=C/C(=C\c2cc[n+](C)c3ccccc23)c2ccccc21	28.6% (active)	108% (active)	46.8% (active)	81.4% (active)
COc1ccc(CCNC(=O)CN2C(=O)C3(OCCCO3)c3ccccc32)cc1OC	11.2%	45.7% (active)	52.5% (active)	-9.46%
O=C(Nc1ccc2c(c1)CCCN2C(=O)c1ccco1)c1cc([N+](=O)[O-])ccc1Cl	51.9% (active)	39.3%	59.1% (active)	33.9% (active)
O=C(c1ccccc1Br)N1CCN(c2ccc([N+](=O)[O-])c(N3CCOCC3)c2)CC1	8.23%	42% (active)	38.9%	-4.88%
CN1C(=O)NC(c2ccccc2[N+](=O)[O-])C2=C1CC(C)(C)CC2=O (stereo not drawn)	3.55%	19%	-6.97%	0.8%
CCCCCCCCn1c2c(c(=N)c3ccccc31)CCC2	78.5% (active)	110% (active)	92.8% (active)	92.1% (active)
Cc1ccc(C2CC(C(F)(F)F)n3nc(C(=O)NCc4ccco4)cc3N2)cc1 (stereo not drawn)	0.64%	44.1% (active)	44.8% (active)	-8.91%
COc1cccc(C2c3cc4c(cc3OC(NNC(N)=O)C2C)OCO4)c1O (stereo not drawn)	24.7%	59% (active)	60.1% (active)	26.5%
